Source: PubChem BioAssay (NCATS)
Results filed as inconclusive are left out. Where a call stands in place of a potency, no number is given. Calls of active or inactive are those of the source. Calls follow the shape of the full dose curve.

Legend:
[1] = Primary qHTS for inhibitors of SARS-S pseudo-typed particle cell entry (AID 1479145); also: nearly all actives have a fitted effect of over 45% in size
[2] = Primary qHTS for Huh7 cytotoxicity: counterscreen for inhibitors of MERS-S pseudotyped particle cell entry (AID 1479147)
[3] = Primary qHTS for inhibitors of MERS-S pseudo-typed particle cell entry (AID 1479149); also: nearly all actives have a fitted effect of over 60% in size
[4] = Primary qHTS for Vero E6 cytotoxicity: counterscreen for inhibitors of SARS-S pseudo-typed particle cell entry (AID 1479150); also: potency is read from the fitted curve at half-maximal effect

SMILES	Potency [1]	Potency [2]	Potency [3]	Potency [4]
CN(C)[C@@H]1C(=O)C(C(=O)NCN2CCCC2)=C(O)[C@@]2(O)C(=O)C3=C(O)c4c(O)cccc4[C@@](C)(O)C3C[C@@H]12 (some centres undefined)	inactive	inactive	inactive	inactive
CCCOc1ccc(C(=O)OCCN(CC)CC)cc1N	inactive	inactive	inactive	inactive
Cc1cc(O)c(C(C)C)cc1Cl	inactive	inactive	inactive	inactive
O=S1(=O)OC(c2ccc(O)cc2)(c2ccc(O)cc2)c2ccccc21	inactive	inactive	inactive	inactive
Cc1ccc(=O)n(-c2ccccc2)c1	inactive	inactive	inactive	inactive
OC(CCN1CCCCC1)(c1ccccc1)C1CC2C=CC1C2 (centres undefined)	inactive	inactive	inactive	inactive
N[C@@H](CSCCCO)C(=O)O	inactive	inactive	inactive	inactive
Cc1c(N(C)C)c(=O)n(-c2ccccc2)n1C	inactive	inactive	inactive	inactive
COc1cc(NS(=O)(=O)c2ccc(N)cc2)nc(OC)n1	inactive	inactive	inactive	inactive
Cc1cccc(N(C)C(=S)Oc2ccc3ccccc3c2)c1	inactive	inactive	inactive	inactive
CC(=O)O[C@H]1C[C@@H]2CC[C@@H]3[C@H](CC[C@@]4(C)[C@H]3C[C@H]([N+]3(C)CCCCC3)[C@@H]4OC(C)=O)[C@@]2(C)C[C@@H]1N1CCCCC1	inactive	inactive	inactive	inactive
CC(C)(Oc1ccc(CCNC(=O)c2ccc(Cl)cc2)cc1)C(=O)O	inactive	inactive	inactive	inactive
CN1C(=O)CC(c2ccccc2)C1=O (centres undefined)	inactive	inactive	inactive	inactive
C[C@@H]1CCN(C(=O)[C@H](CCCN=C(N)N)NS(=O)(=O)c2cccc3c2NC[C@H](C)C3)[C@@H](C(=O)O)C1	inactive	inactive	inactive	inactive
Cc1cc(C(C)(C)C)c(O)c(C)c1CC1=NCCN1	inactive	inactive	inactive	inactive
CCN(CC)CC(=O)Nc1c(C)cccc1C(=O)OC	inactive	inactive	inactive	inactive

SMILES	Potency [1]	Potency [2]	Potency [3]	Potency [4]
O=C(CCCCC(=O)Nc1c(I)cc(I)c(C(=O)O)c1I)Nc1c(I)cc(I)c(C(=O)O)c1I	inactive	inactive	inactive	inactive
OC[C@@H](O)[C@H](O)[C@H](O)[C@@H](O)CO	inactive	inactive	inactive	inactive
Cc1ccc(/C=N/n2c(-c3ccccc3)csc2=S)cc1	inactive	inactive	inactive	inactive
C[C@]12C=CC(=O)C=C1CC[C@H]1[C@@H]3C[C@@H](O)[C@](O)(C(=O)CO)[C@@]3(C)C[C@H](O)[C@@]12F	inactive	inactive	inactive	inactive
CC1=C(CC(=O)O)c2cc(F)ccc2/C1=C\c1ccc(S(C)=O)cc1 (centres undefined)	inactive	inactive	inactive	inactive
C[C@]12CC[C@@H]3c4ccc(O)cc4CC[C@H]3[C@@H]1C[C@@H](O)[C@@H]2O	inactive	inactive	inactive	inactive
CCC(=O)Oc1ccc2c(c1)CC[C@@H]1[C@@H]2CC[C@@]2(C)[C@H]1C[C@@H](OC(=O)CC)[C@@H]2OC(=O)CC	inactive	inactive	inactive	inactive
CC(=O)/C=C/C=C1/C2CCC(C2)C1(C)C (centres undefined)	inactive	inactive	inactive	inactive
COc1ccc2c(c1)c(CC(=O)OCC(=O)O)c(C)n2C(=O)c1ccc(Cl)cc1	inactive	inactive	inactive	inactive
CCN1CCCC(OC(=O)C(c2ccccc2)c2ccccc2)C1 (centres undefined)	inactive	inactive	inactive	inactive
COCc1c(C(C)C)nc(C(C)C)c(/C=C/[C@@H](O)C[C@@H](O)CC(=O)O)c1-c1ccc(F)cc1	inactive	inactive	inactive	708 nM (active)
CC(=O)N(CC(O)CN(C(C)=O)c1c(I)c(C(=O)NCC(O)CO)c(I)c(C(=O)NCC(O)CO)c1I)c1c(I)c(C(=O)NCC(O)CO)c(I)c(C(=O)NCC(O)CO)c1I (centres undefined)	inactive	inactive	inactive	inactive
C[C@H]1COc2c(C3(N)CC3)c(F)cc3c(=O)c(C(=O)O)cn1c23	inactive	inactive	inactive	inactive
CN1CCCN=C1COC(=O)C(O)(c1ccccc1)C1CCCCC1 (centres undefined)	inactive	inactive	inactive	inactive
O=C1c2ccccc2C(=O)C1c1ccccc1	inactive	inactive	inactive	inactive
